# Experimental data as given in PubChem BioAssay (Tox21).
# Values joined by “and” are separate entries in the source; they are usually repeats but may differ in a detail not shown here. Equal values may be shown once. Inconclusive results are not listed. Where a call stands in place of a potency, no number is given. Values without a mark were called inactive. Active and inactive are the calls of the source. Unless noted, calls come from the whole dose curve; as a rule, active = well fitted curve in the direction sought with a large enough effect in the repeat runs; inconclusive = weak or mixed curves; inactive = no such curve, though single readings can be large; an effect the other way counts as inactive or inconclusive.
# Assays:
# [1] = qHTS assay to identify small molecule antagonists of the retinoid acid receptor (RAR) signaling pathway - cell viability counter screen (AID 1159551); note: nearly all actives have a fitted effect of over 35% in size; note: potency is the fitted concentration of half-maximal effect
# Procedure, shortened: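 C3RL4 RARE-luciferase cells, 1,000/well, incubated overnight, then dosed with compound plus 1 uM retinol (final). After 6 hr at 37 C, viability read by CellTiter-Glo ATP luminescence following 30 min at room temperature.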
# [2] = qHTS assay to identify small molecule antagonists of the retinoic acid receptor (RAR) signaling pathway (AID 1159552; note: nearly all actives have a fitted effect of over 50% in size; note: potency is the fitted concentration of half-maximal effect)
# Procedure, shortened: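 Luminescent RARE reporter read-out in C3RL4 cells: 6 hr co-treatment at 37 C of test compounds with retinol at 1 uM final. Cells plated overnight beforehand; luciferase reagent incubated 30 min at room temperature before reading.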
# [3] = qHTS assay to identify small molecule agonists of the retinoic acid receptor (RAR) signaling pathway (AID 1159553); note: potency is the fitted concentration of half-maximal effect
# Procedure, shortened: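 C3RL4 RARE-luciferase cells were seeded at 1,000/well and grown overnight at 37 C, then exposed to compounds for 6 hr at 37 C, 5% CO2. Luciferase reagent was added and luminescence was read after 30 min at room temperature.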
# [4] = qHTS assay to identify small molecule antagonists of the estrogen related receptor (ERR) signaling pathway from Tox21 library - cell viability counter screen (AID 1224834); note: nearly all actives have a fitted effect of over 30% in size; note: potency is the fitted concentration of half-maximal effect
# Procedure, shortened: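 ERR reporter cells, 2,000 per well, rested 6 h, then exposed to compound in DMSO for 17.5 hours at 37 C. Viability read as fluorescence after 30 min with CellTiter-Fluor.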
# [5] = qHTS assay to identify small molecule antagonists of the estrogen related receptor (ERR) signaling pathway - cell viability counter screen (AID 1224818); note: series mostly up to about 46 µM
# Procedure, shortened: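 ERR cells, 2,000 per well, compound added after 6 h and incubated 17.5 h at 37 C. Viability read by CellTiter-Fluor fluorescence after a further 30 min at 37 C.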
# [6] = qHTS assay to identify small molecule agonists of the estrogen related receptor (ERR) signaling pathway (AID 1224820)
# Procedure, shortened: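 ERR reporter cells (NTP line) plated 2,000/well, incubated 6 h at 37 C/5% CO2, then pinned with compounds in DMSO and held 18 h at 37 C. One-Glo added; luminescence read after 30 min at room temperature.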
# [7] = qHTS assay to identify small molecule antagonists of the estrogen related receptor signaling pathway with the pleiotropic PPARgamma coactivator (PGC) cell viability counter screen (AID 1224822; note: series mostly up to about 46 µM)
# Procedure, shortened: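 PGC/ERR cells rested 6 h, then compound-treated 17.5 h at 37 C. CellTiter-Fluor added for 30 min at 37 C, viability measured by fluorescence intensity.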
# [8] = system: estrogen-related receptor alpha (ERRalpha) with PGC-1alpha coactivator, human; test: qHTS assay to identify small molecule antagonists of the estrogen related receptor signaling pathway with the pleiotropic PPARgamma coactivator (PGC) (AID 1224821; calls by dose curve;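 note: series mostly up to about 46 µM; lower luminescence signal means antagonism of PGC/ERR signalling; nearly all actives have a fitted effect of over 50% in size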)
# Procedure, shortened: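 Cells engineered for PGC/ERR signalling (line from NTP) were plated 6 h at 37 C/5% CO2, then exposed to DMSO-dissolved compound for 18 h at 37 C. Luciferase activity was read by One-Glo luminescence after 30 min at room temperature.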
# [9] = qHTS assay to identify small molecule agonists of the estrogen related receptor signaling pathway with the pleiotropic PPARgamma coactivator (PGC) (AID 1224823)
# Procedure, shortened: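 PGC/ERR reporter cells were seeded, rested 6 h at 37 C/5% CO2, then exposed to compounds in DMSO by pin transfer for 18 h at 37 C. Luciferase activity was read as luminescence after One-Glo reagent and 30 min at room temperature.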
smiles,measurement,setting,value
OCCCS,Potency,[1],inactive
same,Potency,[2],inactive
CCCCCCCCCCCCN(CCO)CCO,Potency,[1],68.3 µM (active)
same,Potency,[2],54.3 µM (active)
Cc1cc(C)c(C=O)c(C)c1,Potency,[1],inactive
same,Potency,[2],inactive
CCc1ccc(C)nc1,Potency,[1],inactive
same,Potency,[2],inactive
OCCCCl,Potency,[1],inactive
same,Potency,[2],inactive
COc1ccc2sc(C(=O)Nc3nnn[nH]3)c(OC(C)C)c2c1,Potency,[1],inactive
CCC(C)c1ccccc1 (stereo not given),Potency,[1],inactive
same,Potency,[2],inactive
CC(=O)O[C@@H]1C[C@@H]2CC[C@@]1(C)C2(C)C,Potency,[1],inactive
same,Potency,[2],inactive
CCCSS/C(CCO)=C(\C)N(C=O)Cc1cnc(C)nc1N,Potency,[1],inactive
same,Potency,[2],29.8 µM (active)
CNCC[C@H](Oc1cccc2ccccc12)c1cccs1,Potency,[1],inactive
CNC(=S)NN,Potency,[1],inactive
same,Potency,[2],43.3 µM (active)
C=CCCCCCCC=C,Potency,[1],inactive
CNC(=O)c1cc(Oc2ccc(NC(=O)Nc3ccc(Cl)c(C(F)(F)F)c3)cc2)ccn1,Potency,[1],inactive
same,Potency,[2],29.8 µM (active)
same,Potency,[3],inactive
COc1cccc(CCc2ccccc2OCC(CN(C)C)OC(=O)CCC(=O)O)c1 (stereo not given),Potency,[1],inactive
CCO[Si](CCCSSSSCCC[Si](OCC)(OCC)OCC)(OCC)OCC,Potency,[1],inactive
CCOC(=O)COc1ccc(C)cc1,Potency,[1],inactive
same,Potency,[2],inactive
C=CC(C)C#N (stereo not given),Potency,[1],inactive
same,Potency,[2],inactive
CCCN(CCc1cccs1)[C@H]1CCc2c(O)cccc2C1,Potency,[1],inactive
C/C=C/CO,Potency,[1],inactive
CC1=CP(=O)(c2ccccc2)CC1 (stereo not given),Potency,[1],inactive
same,Potency,[2],inactive
CC(=O)Nc1ccc(O)cc1,Potency,[1],inactive
Cc1oc(-c2ccccc2)nc1CCOc1ccc(C[C@H](Nc2ccccc2C(=O)c2ccccc2)C(=O)O)cc1,Potency,[1],inactive
same,Potency,[2],inactive
O=C1OC(=O)c2ccc3c4c(ccc1c24)C(=O)OC3=O,Potency,[1],inactive
same,Potency,[2],inactive
COc1cccc(O)c1,Potency,[1],inactive
same,Potency,[2],inactive
Cc1occc1SSc1ccoc1C,Potency,[1],inactive
O=C1OC(OC(=O)c2cccnc2Nc2cccc(C(F)(F)F)c2)c2ccccc21 (stereo not given),Potency,[1],inactive
CC(=O)Oc1ccc(C2(c3ccc(OC(C)=O)cc3)Oc3ccccc3NC2=O)cc1,Potency,[1],inactive
CCC(C)(C)c1cc(O)c(C(C)(C)CC)cc1O,Potency,[1],inactive
O=C=NCc1cccc(CN=C=O)c1,"activity change, negative = cytotoxicity",[1],2.07% [at 19 µM]
same,"activity, negative = inhibition",[2],6.56% [at 19 µM]
CN(C)CCN1CCOCC1,Potency,[1],inactive
same,Potency,[2],inactive
C/C=C/c1ccc(OC)c(OC)c1,Potency,[1],inactive
CC(=O)C=O,Potency,[1],inactive
same,Potency,[2],inactive
CS(C)(=O)=O,Potency,[1],inactive
same,Potency,[2],inactive
CCCCN(CCCC)CCC(O)c1cc2c(Cl)cc(Cl)cc2c2cc(C(F)(F)F)ccc12 (stereo not given),Potency,[1],inactive
C=CC/C=C/C/C=C/C/C=C/C,Potency,[1],inactive
same,Potency,[2],inactive
CCOC(=O)[C@@](C)(N)Cc1ccc(O)c(O)c1,Potency,[1],inactive
CC(C)(C)CC(C)(C)c1ccccc1O,Potency,[1],54.8 µM (active)
same,Potency,[2],27.4 µM (active)
CCOC(=O)CN,Potency,[1],inactive
same,Potency,[2],inactive
CCc1cccc(C)c1,Potency,[1],inactive
COc1cc(C(=O)NS(=O)(=O)c2ccccc2C)ccc1Cc1cn(C)c2ccc(NC(=O)OC3CCCC3)cc12,Potency,[1],inactive
same,Potency,[2],inactive
same,Potency,[3],inactive
same,Potency,[4],inactive
CCOC(=O)N1CCC(=C2c3ccc(Cl)cc3CCc3cccnc32)CC1,Potency,[1],inactive
same,Potency,[2],inactive
same,Potency,[3],inactive
same,Potency,[5],inactive
same,outcome,[6],inactive
same,Potency,[7],inactive
same,Potency,[4],24.3 µM (active) and 29.8 µM (active)
O=C1OC(=O)c2cccc3cccc1c23,Potency,[1],inactive
same,Potency,[2],inactive
same,Potency,[3],inactive
same,Potency,[4],inactive
CO[C@H]1C=CO[C@@]2(C)Oc3c(C)c(O)c4c(O)c(cc(O)c4c3C2=O)NC(=O)/C(C)=C\C=C/[C@H](C)[C@H](O)[C@@H](C)[C@@H](O)[C@@H](C)[C@H](OC(C)=O)[C@@H]1C,Potency,[1],inactive
same,Potency,[2],inactive
same,Potency,[3],inactive
same,Potency,[4],61.6 µM (active)
CSc1c(Cl)c(Cl)c(Cl)c(Cl)c1Cl,Potency,[1],inactive
same,Potency,[2],inactive
same,Potency,[3],inactive
same,Potency,[4],inactive
O=C(c1ccccc1)c1cc(Cl)ccc1O,Potency,[1],inactive
same,Potency,[2],inactive
same,Potency,[3],inactive
same,Potency,[4],inactive
C[C@H]1O[C@@H](O[C@H]2[C@@H](O)C[C@H](O[C@H]3[C@@H](O)C[C@H](O[C@H]4CC[C@@]5(C)[C@H](CC[C@@H]6[C@@H]5C[C@@H](O)[C@]5(C)[C@@H](C7=CC(=O)OC7)CC[C@]65O)C4)O[C@@H]3C)O[C@@H]2C)C[C@H](O)[C@@H]1O,Potency,[1],inactive
same,Potency,[2],inactive
same,Potency,[3],inactive
same,Potency,[4],86.4 nM (active) and 95.8 nM (active)
CCN1CCN(c2cc(-c3ccc(F)cc3)c3c(n2)CCCCCC3)CC1,"activity change, negative = cytotoxicity",[1],0.574% [at 19 µM]
same,"activity, negative = inhibition",[2],9.21% [at 19 µM]
same,Potency,[3],inactive
COc1cc(C(C)C)c2c(c1)S(=O)(=O)N(COc1cc(=O)n3cccc(OCCN4CCCCC4)c3n1)C2=O,"activity change, negative = cytotoxicity",[1],5.72% [at 19 µM]
same,"activity, negative = inhibition",[2],1.67% [at 19 µM]
same,Potency,[3],inactive
O=C(NO)c1ccccc1,Potency,[1],inactive
same,Potency,[2],inactive
same,Potency,[3],inactive
same,Potency,[5],inactive
same,outcome,[6],inactive
same,outcome,[8],inactive
same,Potency,[7],inactive
same,outcome,[9],inactive
CC1=C(/C=C/C(C)=C/C=C/C(C)=C\C=O)C(C)(C)CCC1,Potency,[1],inactive
same,Potency,[2],inactive
same,Potency,[3],1.63 µM (active)
same,Potency,[4],51.6 µM (active)
O=C(O)CC(=O)O,Potency,[1],inactive
same,Potency,[2],inactive
same,Potency,[3],inactive
same,Potency,[4],inactive
CC(COC(=O)c1ccccc1)OC(=O)c1ccccc1 (stereo not given),Potency,[1],inactive
same,Potency,[2],inactive
same,Potency,[3],inactive
same,Potency,[4],inactive
C=C1C(C)(C)[C@@]2(Cl)C(Cl)[C@]1(Cl)C(Cl)(Cl)C2(Cl)Cl (stereo not given in full),Potency,[1],inactive
same,Potency,[2],60 µM (active)
same,Potency,[3],inactive
same,Potency,[4],67.3 µM (active)
C(=C/c1ccccc1)/c1ccccc1,Potency,[1],inactive
same,Potency,[2],inactive
same,Potency,[3],inactive
Cc1c(C)n(Cc2ccccc2)c2ccc(C(=O)OCCN(C)C)cc12,Potency,[1],inactive
same,Potency,[2],inactive
same,Potency,[3],inactive
